Measured values published in the supplement of paper PMC6555819.

What follows are sequences tested on RARa:RXR (NR concentration 270 nM, RXRa partner concentration 90 nM) (assay: PBM binding z-score (relative to random genomic background probes); higher = stronger binding; sequences stand for … in GC…GCGATTGACAGCGTAGAATGAAGG).
Method in brief: (§1)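 Custom Agilent 4×180K protein-binding microarrays carried double-stranded probes, each with a 34-nt variable region. These regions held direct-repeat seeds, single-nucleotide variants, half-site ablations and random human genomic background sequences. Ligand-free nuclear receptor dimers were incubated on the arrays for 1 h, antibodies against each partner (one per run) detected binding, and scanned fluorescence was regression-normalized. Binding z-scores take the random background probes as reference.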

Row | Sequence | PBM binding z-score
1 | TCTCGGAGGACACGATGGTCAGAGCTTTCCAGAG | -0.201
2 | GCTTACGGATCAAAGGTTATAGCATGAATAGAAT | 3.61
3 | CTACCAAGGTGAACAAGGTCGTCGATTACTATTC | 2.65
4 | AATACAGGGTCATCGTAGGCCAGTGTACGCACAG | 5.01
5 | CCTGCTAGGTCATGGTCAGATAATCTACAGTATG | 2.59
6 | CGAACTAGGTCAAAGGTCAAAGTCGAGCCAACCA | 8.93
7 | AATACAGGGTCATTGTAGGCCAGAGTACGCACAG | 4.54
8 | AGAATGAGGTTATACGTAGATCAGGGATGAAAGT | 1.93
9 | ATCGAAAGGTCGAGGTGAGTTTAGAGAAAGGGAA | 3.71
10 | TGAATGAGGTGATAAGATCAGGGAACGTTGCAAA | 0.43
11 | ATCGAAAGGTCGAAGGTTAGTATACCCACCCGAA | 4.69
12 | TCATATAGGTAAAGGGTGAAAGTCGGTGTGGTAA | 2.03
13 | CCTTACGGGTCAAGGTTATAGCGCGGGTGGTACG | 3.94
14 | CATCCAAGGTCAGAGAGGTCAGTGAATGCCGAGT | 5.72
15 | CCTTACGGGGCACTGACAGGTTATAGCATTTGGA | 0.21
16 | TGAATGAGGTTAAAAATCAGGGAACGTGGCGTCG | 1.45
17 | TTACCAAGGTGAAAGGTTGTTGATGCACGCCTTG | 2.32
18 | CCTAGCAGGCCCGGGTCACTCAAGCATTTCGCTT | 2.49
19 | AGTCAAAGTTCACCAGGTAACGTAAGATTCAGCT | 4.15
20 | TCTTGTAGATCAAGCCGGTTAAGAAAGCCTGAGT | 0.402

Row | Sequence | PBM binding z-score
21 | TCGAGTAGGTTAGGGGCCTTCAGAATGGCGTCGA | -0.114
22 | GCTGGGAGGACAAGGTCAGAGCTTTGTCCGTAGA | 2.62
23 | CCTTAAGGGTCAAGGTTATAGCACGGGTGGTACG | 5.62
24 | GCGAGCAGGCCATTTGGGTCACTCAATGACGGGC | 0.937
25 | CGAACTAGGTCATCTAGGACAGTGAATACATTGA | 2.23
26 | CCAGACAGGTGAAAGGTACCTCAGTCTGGTACGC | 0.49
27 | GCAGACAGGTAAAACGCAGGTAACTCAGGGTGGC | -0.286
28 | CCTCGCAGGCCAATCTGGGTCACTCAAGGCTTGA | 1.75
29 | GGAACGAGGGCATTCTAGTTGATAGCATGGCGAT | 0.248
30 | CCTACTAGGCCATTCAGAGGTCATTGATCATATG | 4.84
31 | AGAACGACGGCACGCTGAGTTGATAGCAGAGTAG | -0.447
32 | TCTGCTAGGTTAGTTGGTCAGCTAACGAGCTGCC | -0.512
33 | ATCTCTAGGTAACAAGTTCAGTGTAAGAGAGGAC | 1.09
34 | ATCGAAAGGTCGTGAGGTGAGTAGACAGAAAGGC | 4.15
35 | CCTACTGGGCCACGAAAGCTCATTGATTCAGTGA | -0.778
36 | AGAACGAGGGCAATGAGTTGATGGCACGGGTGGC | 0.0282
37 | CCTACTGGGCCAAGGTTATTGATCAGTCAAAGCA | 0.421
38 | CCTTACGGGTCAAGGTTTTAGCACGGGTGGTACG | 4.13
39 | TCTTGTAGACCAATAGAGGTTAAGAAAGTGCGCT | 1.6
40 | ACAGACAGGTGAGTGAAGGTAACTTAGCTGGACG | 0.132

What follows are sequences tested on RARa homodimer (NR concentration 270 nM) in the same assay as above.
Method in brief: as §1

Row | Sequence | PBM binding z-score
41 | TCTCGGAGGACACGATGGTCAGAGCTTTCCAGAG | -0.829
42 | GCTTACGGATCAAAGGTTATAGCATGAATAGAAT | 0.0862
43 | CTACCAAGGTGAACAAGGTCGTCGATTACTATTC | 0.41
44 | AATACAGGGTCATCGTAGGCCAGTGTACGCACAG | 1
45 | CCTGCTAGGTCATGGTCAGATAATCTACAGTATG | 0.0727
46 | CGAACTAGGTCAAAGGTCAAAGTCGAGCCAACCA | 3.32
47 | AATACAGGGTCATTGTAGGCCAGAGTACGCACAG | 0.607
48 | AGAATGAGGTTATACGTAGATCAGGGATGAAAGT | 0.93
49 | ATCGAAAGGTCGAGGTGAGTTTAGAGAAAGGGAA | 0.68
50 | TGAATGAGGTGATAAGATCAGGGAACGTTGCAAA | -0.23
51 | ATCGAAAGGTCGAAGGTTAGTATACCCACCCGAA | 1.42
52 | TCATATAGGTAAAGGGTGAAAGTCGGTGTGGTAA | 2.05
53 | CCTTACGGGTCAAGGTTATAGCGCGGGTGGTACG | 0.367
54 | CATCCAAGGTCAGAGAGGTCAGTGAATGCCGAGT | 3.06
55 | CCTTACGGGGCACTGACAGGTTATAGCATTTGGA | 0.0601
56 | TGAATGAGGTTAAAAATCAGGGAACGTGGCGTCG | -0.472
57 | TTACCAAGGTGAAAGGTTGTTGATGCACGCCTTG | 0.397
58 | CCTAGCAGGCCCGGGTCACTCAAGCATTTCGCTT | -0.473
59 | AGTCAAAGTTCACCAGGTAACGTAAGATTCAGCT | 1.72
60 | TCTTGTAGATCAAGCCGGTTAAGAAAGCCTGAGT | -0.0189

Row | Sequence | PBM binding z-score
61 | TCGAGTAGGTTAGGGGCCTTCAGAATGGCGTCGA | -1.13
62 | GCTGGGAGGACAAGGTCAGAGCTTTGTCCGTAGA | -0.22
63 | CCTTAAGGGTCAAGGTTATAGCACGGGTGGTACG | 1.31
64 | GCGAGCAGGCCATTTGGGTCACTCAATGACGGGC | -0.309
65 | CGAACTAGGTCATCTAGGACAGTGAATACATTGA | 0.753
66 | CCAGACAGGTGAAAGGTACCTCAGTCTGGTACGC | -0.2
67 | GCAGACAGGTAAAACGCAGGTAACTCAGGGTGGC | -0.674
68 | CCTCGCAGGCCAATCTGGGTCACTCAAGGCTTGA | -0.288
69 | GGAACGAGGGCATTCTAGTTGATAGCATGGCGAT | -0.43
70 | CCTACTAGGCCATTCAGAGGTCATTGATCATATG | 1.44
71 | AGAACGACGGCACGCTGAGTTGATAGCAGAGTAG | -0.252
72 | TCTGCTAGGTTAGTTGGTCAGCTAACGAGCTGCC | -1.39
73 | ATCTCTAGGTAACAAGTTCAGTGTAAGAGAGGAC | 1.11
74 | ATCGAAAGGTCGTGAGGTGAGTAGACAGAAAGGC | 0.372
75 | CCTACTGGGCCACGAAAGCTCATTGATTCAGTGA | -0.375
76 | AGAACGAGGGCAATGAGTTGATGGCACGGGTGGC | -0.254
77 | CCTACTGGGCCAAGGTTATTGATCAGTCAAAGCA | -0.486
78 | CCTTACGGGTCAAGGTTTTAGCACGGGTGGTACG | 0.944
79 | TCTTGTAGACCAATAGAGGTTAAGAAAGTGCGCT | 0.38
80 | ACAGACAGGTGAGTGAAGGTAACTTAGCTGGACG | -0.0854
